{
  "source": "PubChem BioAssay (NCATS)",
  "key": {"[1]": {"test": "Identifying Small Molecule Inhibitors of Pancreatic Cancer Stem Cells (SN12C, Spheroid) (AID 1259360); also: potency is read from the fitted curve at half-maximal effect", "settings": "Potency: SN12C spheroid viability", "procedure,_shortened": "(§1)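 Viability is scored by CellTiter-Glo luminescence 48 h after dosing, expressed as percent activity against vehicle and no-cell references. Spheroid formats rely on cells cultured 14 days in stem cell media beforehand.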"}, "[2]": {"test": "P-glycoprotein substrates identified in KB-3-1 adenocarcinoma cell line, qHTS therapeutic library screen (AID 1346986)", "procedure,_shortened": "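Viability read by CellTiter-Glo after 72 h compound exposure in dose-response of KB-3-1 and KB-8-5-11 (P-gp-high) cells. Hits needed AC50 < 10 uM, >50% maximum response and curve class -1.1 to -2.4. Cherry-picks retested ± tariquidar, including pcDNA/MDR-19 HEK-293 pair.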"}, "[3]": {"test": "P-glycoprotein substrates identified in KB-8-5-11 adenocarcinoma cell line, qHTS therapeutic library screen (AID 1346987)", "procedure,_shortened": "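Compounds are pinned in dose-response onto KB-8-5-11 cells (500 cells/well, colchicine-free medium) and left 72 h at 37 degree C. CellTiter-Glo luminescence then yields AC50 values.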"}, "[4]": {"test": "Identifying Small Molecule Inhibitors of Pancreatic Cancer Stem Cells (A2780, Spheroid) (AID 1259357)", "settings": "Potency: A2780 spheroid viability", "procedure,_shortened": "as §1"}, "[5]": {"test": "Identifying Small Molecule Inhibitors of Pancreatic Cancer Stem Cells (Panc1, Spheroid) (AID 1259359)", "settings": "Panc1 spheroid cancer stem cell viability", "procedure,_shortened": "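Monolayer and spheroid cultures are compared. Spheroids form over 14 days in stem cell medium on hydrogel-coated low-attachment plates, then are exposed to compound for 48 h before CellTiter-Glo luminescence.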"}, "[6]": {"test": "qHTS assay to identify small molecule inhibitors of chordoma cells - UCH-2 (AID 1259356)"}},
  "note": "“And” between values parts separate entries of the source, which are not always exact repeats. Equal entries are not always repeated. Results filed as inconclusive are left out. Where a call stands in place of a potency, no number is given. The source holds several records for some structures; these can differ, active in one and inactive in another. The source made the active and inactive calls. Calls follow the shape of the dose curve; as a rule, active = well fitted curve in the direction sought with a large enough effect; inconclusive = small, poorly fitted or top-dose-only effect, or another doubt; inactive = no such curve, though single readings can be large; an effect the other way counts as inactive or inconclusive.",
  "data": [
    {"compound": "CC(C)[C@H](CO)Nc1nc(Nc2ccc(C(=O)O)c(Cl)c2)c2ncn(C(C)C)c2n1", "values": [
      {"measurement": "Potency", "setting": "[1]", "value": "inactive"},
      {"measurement": "Potency", "setting": "[2]", "value": "inactive"},
      {"measurement": "Potency", "setting": "[3]", "value": "inactive"}
    ]},
    {"compound": "COc1ncc(-c2ccc3nccc(-c4ccnnc4)c3c2)cc1NS(=O)(=O)c1ccc(F)cc1F", "values": [
      {"measurement": "Potency", "setting": "[4]", "value": "0.132 µM (active)"},
      {"measurement": "Potency", "setting": "[5]", "value": "0.0074 µM (active)"},
      {"measurement": "Potency", "setting": "[3]", "value": "2.96 µM (active) and 29.1 nM (active)"}
    ]},
    {"compound": "COc1ccc(C2CC(c3ccccc3)=NN2c2ccc(S(N)(=O)=O)cc2)cc1", "note": "(stereo not drawn)", "values": [
      {"measurement": "Potency", "setting": "[1]", "value": "inactive"}
    ]},
    {"compound": "O=c1cc(N2CCOCC2)oc2c(-c3cccc4c3sc3ccccc34)cccc12", "values": [
      {"measurement": "Potency", "setting": "[4]", "value": "26.4 µM (active)"},
      {"measurement": "Potency", "setting": "[2]", "value": "inactive"},
      {"measurement": "Potency", "setting": "[3]", "value": "inactive"}
    ]},
    {"compound": "CCOC(CN1C(=O)[C@](CC(=O)Nc2ccc(C)cc2)(NC(=O)Nc2ccc(C)cc2)c2ccccc21)OCC", "values": [
      {"measurement": "Potency", "setting": "[4]", "value": "0.0059 µM (active)"},
      {"measurement": "Potency", "setting": "[1]", "value": "18.7 µM (active)"}
    ]},
    {"compound": "COCCCCC(=NOCCN)c1ccc(C(F)(F)F)cc1", "values": [
      {"measurement": "outcome", "setting": "[6]", "value": "inactive"},
      {"measurement": "Potency", "setting": "[3]", "value": "20.9 µM (active)"}
    ]},
    {"compound": "CN(C)Cc1ccc(-c2nc3cccc4c3n2CCNC4=O)cc1", "values": [
      {"measurement": "Potency", "setting": "[1]", "value": "inactive"},
      {"measurement": "Potency", "setting": "[3]", "value": "inactive"}
    ]},
    {"compound": "CC(=O)N(C)C1(c2ccccc2)CCN(CCC[C@]2(c3ccc(Cl)c(Cl)c3)CCCN(C(=O)c3ccccc3)C2)CC1", "values": [
      {"measurement": "Potency", "setting": "[4]", "value": "18.7 µM (active)"},
      {"measurement": "Potency", "setting": "[3]", "value": "10.5 µM (active) and 13 µM (active)"}
    ]},
    {"compound": "O=C(Nc1cc(Cl)cc2c1[nH]c1cnccc12)c1cccnc1", "values": [
      {"measurement": "Potency", "setting": "[1]", "value": "inactive"},
      {"measurement": "Potency", "setting": "[2]", "value": "inactive"},
      {"measurement": "Potency", "setting": "[3]", "value": "inactive"}
    ]},
    {"compound": "CC(C)(C)c1cc(C(=O)O)c(NC(=O)Nc2ccc3[nH]ncc3c2)s1", "values": [
      {"measurement": "Potency", "setting": "[4]", "value": "inactive"},
      {"measurement": "Potency", "setting": "[1]", "value": "inactive"},
      {"measurement": "Potency", "setting": "[2]", "value": "inactive"},
      {"measurement": "Potency", "setting": "[3]", "value": "inactive"}
    ]},
    {"compound": "O=C(Nc1ccccc1-c1cn2c(CN3CCNCC3)csc2n1)c1cnc2ccccc2n1", "values": [
      {"measurement": "Potency", "setting": "[4]", "value": "inactive"},
      {"measurement": "Potency", "setting": "[3]", "value": "26.4 µM (active)"}
    ]},
    {"compound": "CCOC(=O)C1=C(N)Oc2ccc(Br)cc2C1C(C#N)C(=O)OCC", "note": "(stereo not drawn)", "values": [
      {"measurement": "Potency", "setting": "[2]", "value": "inactive"},
      {"measurement": "Potency", "setting": "[3]", "value": "inactive"}
    ]},
    {"compound": "O=C(N[C@@H](c1ccccc1)[C@@H]1CCCCN1)c1cccc(C(F)(F)F)c1Cl", "values": [
      {"measurement": "Potency", "setting": "[1]", "value": "inactive"},
      {"measurement": "Potency", "setting": "[3]", "value": "inactive"}
    ]},
    {"compound": "CC(=O)Nc1ccc([C@H](C)C(=O)Nc2ncc(C(C)C)s2)cc1", "values": [
      {"measurement": "Potency", "setting": "[5]", "value": "8.33 µM (active)"},
      {"measurement": "Potency", "setting": "[3]", "value": "3.72 µM (active) and 3.66 µM (active)"}
    ]},
    {"compound": "CC(C)(C)C(=O)Oc1ccc2c(c1)nc(NC(=O)c1cccc([N+](=O)[O-])c1)n2CCCO", "values": [
      {"measurement": "Potency", "setting": "[4]", "value": "inactive"},
      {"measurement": "Potency", "setting": "[1]", "value": "inactive"}
    ]},
    {"compound": "OC[C@H]1O[C@@H](n2cnc3c2NC=NC[C@@H]3O)C[C@H]1O", "values": [
      {"measurement": "Potency", "setting": "[4]", "value": "inactive"},
      {"measurement": "Potency", "setting": "[1]", "value": "inactive"},
      {"measurement": "Potency", "setting": "[3]", "value": "inactive"}
    ]},
    {"compound": "COc1cc2ncnc(-n3nc(-c4ccccn4)nc3N)c2cc1OC", "values": [
      {"measurement": "Potency", "setting": "[4]", "value": "inactive"},
      {"measurement": "Potency", "setting": "[2]", "value": "inactive"},
      {"measurement": "Potency", "setting": "[3]", "value": "inactive and 10 µM (active)"}
    ]},
    {"compound": "O=C1C(Cl)=C(NCCN2CCOCC2)C(=O)c2ncccc21", "values": [
      {"measurement": "Potency", "setting": "[4]", "value": "9.35 µM (active)"},
      {"measurement": "Potency", "setting": "[5]", "value": "3.72 µM (active)"},
      {"measurement": "Potency", "setting": "[1]", "value": "14.8 µM (active)"},
      {"measurement": "Potency", "setting": "[3]", "value": "20.9 µM (active)"}
    ]},
    {"compound": "CC(=O)O[C@]1(C(C)=O)CC[C@@H]2[C@@H]3C[C@H](C)C4=CC(=O)CC[C@]4(C)[C@H]3CC[C@@]21C", "values": [
      {"measurement": "Potency", "setting": "[2]", "value": "inactive"},
      {"measurement": "Potency", "setting": "[3]", "value": "inactive"}
    ]},
    {"compound": "COc1cccc([C@@H](C)NCCCc2ccccc2Cl)c1", "values": [
      {"measurement": "Potency", "setting": "[2]", "value": "inactive"},
      {"measurement": "Potency", "setting": "[3]", "value": "inactive"}
    ]},
    {"compound": "CCOC1OC(=O)C[C@H]1NC(=O)[C@@H]1CCCN1C(=O)[C@@H](NC(=O)c1ccc(N)c(Cl)c1)C(C)(C)C", "note": "(stereo partly drawn)", "values": [
      {"measurement": "Potency", "setting": "[2]", "value": "inactive"},
      {"measurement": "Potency", "setting": "[3]", "value": "inactive"}
    ]},
    {"compound": "O=C(O)c1ccc(-c2c[nH]c3ncc(-c4ccccc4)cc23)cc1C1CCCC1", "values": [
      {"measurement": "Potency", "setting": "[2]", "value": "inactive"},
      {"measurement": "Potency", "setting": "[3]", "value": "inactive and 3.66 µM (active)"}
    ]}
  ]
}
